The source made the active and inactive calls. The calls were made as follows: active = hit-call score of the fitted dose curve at least 0.9, where 1 is the maximum; inactive = score below 0.9.
Columns and labels:
[1] = read-out: Tumor necrosis factor receptor superfamily member 6 (Homo sapiens) (UniProt P25445); assay: LTEA_HepaRG_FAS: Life Technologies and Expression Analysis (LTEA) Assay for Fas cell surface death receptor (FAS) using HepaRG (AID 2283447); conditions: mRNA level, 48 h; actives raise or lower the signal
How it was run: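 Differentiated HepaRG cells in serum-free induction medium were exposed 48 h to 8 half-log concentrations up to 100 uM in 0.5% DMSO, in duplicate. FAS mRNA was measured by qRT-PCR normalised to ACTB, GAPDH and POLR2A; bidirectional fit versus DMSO.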

[2] = read-out: Fatty acid synthase (Homo sapiens) (UniProt P49327); assay: LTEA_HepaRG_FASN: Life Technologies and Expression Analysis (LTEA) Assay for Fatty Acid Synthase (FASN) using HepaRG (AID 2283448); conditions: mRNA level, 48 h; actives raise or lower the signal
How it was run: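 Differentiated human HepaRG cells were exposed for 48 h in serum-free induction medium to eight half-log concentrations up to 100 uM in 0.5% DMSO, in duplicate. FASN mRNA was quantified by TaqMan qRT-PCR, normalized to ACTB/GAPDH/POLR2A, and fitted bidirectionally against DMSO.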

[3] = read-out: Cyclin D2 (CCND2), CCND2 (gene 894); assay: LTEA_HepaRG_CCND2: Life Technologies and Expression Analysis (LTEA) Assay for Cyclin D2 (CCND2) using HepaRG (AID 2283449); conditions: mRNA level, 48 h; actives raise or lower the signal;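 also: CCND2 transcript measured by TaqMan qRT-PCR and normalised to three housekeeping genes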
How it was run: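 Chemicals in 0.5% DMSO, eight half-log concentrations from 100 uM top, were applied in duplicate for 48 h to human HepaRG cells in serum-free induction medium. CCND2 mRNA by TaqMan qRT-PCR, normalised to ACTB/GAPDH/POLR2A; bidirectional fit versus DMSO.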

[4] = read-out: Cyclin Dependent Kinase Inhibitor 1A (CDKN1A), CDKN1A (gene 1026); assay: LTEA_HepaRG_CDKN1A: Life Technologies and Expression Analysis (LTEA) Assay for Cyclin Dependent Kinase Inhibitor 1A (CDKN1A) using HepaRG (AID 2283450); conditions: mRNA level, 48 h; actives raise or lower the signal
How it was run: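 Read-out is CDKN1A mRNA by TaqMan qRT-PCR, normalized to three housekeeping genes and fitted in both directions against the DMSO baseline. Human HepaRG cells were treated 48 h with test chemicals up to 100 uM in half-log steps, 0.5% DMSO.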

[5] = read-out: Cyclin D1 (CCND1), CCND1 (gene 595); assay: LTEA_HepaRG_CCND1: Life Technologies and Expression Analysis (LTEA) Assay for Cyclin D1 (CCND1) using HepaRG (AID 2283451); conditions: mRNA level, 48 h; actives raise or lower the signal;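 as to AC50: TaqMan qRT-PCR transcript level normalised to ACTB GAPDH and POLR2A housekeeping genes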
How it was run: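 HepaRG plated 48 h, medium switched to serum-free induction medium, chemicals added in duplicate (top 100 uM, half-log steps, 0.5% DMSO) for 48 h, cells lysed, RNA measured by TaqMan qRT-PCR.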

[6] = read-out: catalase (CAT), CAT (gene 847); assay: LTEA_HepaRG_CAT: Life Technologies and Expression Analysis (LTEA) Assay for catalase (CAT) using HepaRG (AID 2283452); conditions: mRNA level, 48 h; actives raise or lower the signal;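 as to AC50: TaqMan qRT-PCR signal normalized to ACTB GAPDH and POLR2A housekeeping genes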
How it was run: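 HepaRG cells in serum-free induction medium, 0.5% DMSO vehicle, exposed 48 h in duplicate over 8 half-log concentrations from 100 uM. CAT mRNA measured by qRT-PCR, normalized to ACTB, GAPDH, POLR2A; bidirectional fit versus DMSO.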

[7] = read-out: flavin-containing dimethylaniline monooxygenases 3 (FMO3), FMO3 (gene 2328); assay: LTEA_HepaRG_FMO3: Life Technologies and Expression Analysis (LTEA) Assay for flavin-containing dimethylaniline monooxygenases 3 (FMO3) using HepaRG (AID 2283453); conditions: mRNA level, 48 h; actives raise or lower the signal
How it was run: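 HepaRG, 48 h exposure, 8-pt half-log series from 100 uM, 0.5% DMSO vehicle, duplicates; FMO3 transcript by Fluidigm TaqMan qRT-PCR, housekeeping-normalized; gain/loss fit vs DMSO.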

[8] = read-out: Cytochrome P450 (CYP1A1), CYP1A1 (gene 1543); assay: LTEA_HepaRG_CYP1A1: Life Technologies and Expression Analysis (LTEA) Assay for Cytochrome P450 (CYP1A1) using HepaRG (AID 2283454); conditions: mRNA level, 48 h; actives raise or lower the signal
How it was run: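 HepaRG, 48 h post-plating switched to serum-free induction medium; 8-pt conc-response (top 100 uM, half-log, 0.5% DMSO), duplicates, 48 h. Lysis in RLT, TaqMan qRT-PCR for CYP1A1; gain or loss vs DMSO.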

[9] = read-out: CFLAR gene, CFLAR (gene 8837); assay: LTEA_HepaRG_CFLAR: Life Technologies and Expression Analysis (LTEA) Assay for CFLAR gene using HepaRG (AID 2283455); conditions: mRNA level, 48 h; actives raise or lower the signal
How it was run: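 Differentiated HepaRG cells in serum-free induction medium were exposed 48 h in duplicate to eight half-log concentrations up to 100 uM in 0.5% DMSO; mRNA measured by TaqMan qRT-PCR, normalized to ACTB, GAPDH, POLR2A; bidirectional fitting versus DMSO.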

[10] = read-out: Forkhead box O1 (FOXO1), FOXO1 (gene 2308); assay: LTEA_HepaRG_FOXO1: Life Technologies and Expression Analysis (LTEA) Assay for Forkhead box O1 (FOXO1) using HepaRG (AID 2283456); conditions: mRNA level, 48 h; actives raise or lower the signal
How it was run: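 Differentiated HepaRG cells, in serum-free induction medium with 0.5% DMSO, exposed 48 h in duplicate to 8-point half-log series from 100 uM. FOXO1 mRNA measured by TaqMan qRT-PCR, normalized to ACTB, GAPDH, POLR2A; bidirectional fit versus DMSO.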

[11] = read-out: growth arrest and DNA damage 45 (GADD45A), GADD45A (gene 1647); assay: LTEA_HepaRG_GADD45A: Life Technologies and Expression Analysis (LTEA) Assay for growth arrest and DNA damage 45 (GADD45A) using HepaRG (AID 2283458); conditions: mRNA level, 48 h; actives raise or lower the signal
How it was run: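 Differentiated HepaRG cells were exposed in duplicate for 48 h in serum-free induction medium to 8-point half-log concentrations up to 100 uM in 0.5% DMSO. GADD45A mRNA was measured by TaqMan qRT-PCR, normalized to ACTB, GAPDH and POLR2A, with bidirectional fitting versus DMSO.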

[12] = read-out: Forkhead box O3 (FOXO3), FOXO3 (gene 2309); assay: LTEA_HepaRG_FOXO3: Life Technologies and Expression Analysis (LTEA) Assay for Forkhead box O3 (FOXO3) using HepaRG (AID 2283459); conditions: mRNA level, 48 h; actives raise or lower the signal
How it was run: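 Differentiated human HepaRG cells, 48 h post-plating, exposed in duplicate for 48 h in serum-free induction medium; 8-point half-log series from 100 uM in 0.5% DMSO. FOXO3 mRNA by TaqMan qRT-PCR, normalized to ACTB/GAPDH/POLR2A; bidirectional fit versus DMSO.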

[13] = read-out: ABC Transporter (ABCB1), ABCB1 (gene 5243); assay: LTEA_HepaRG_ABCB1: Life Technologies and Expression Analysis (LTEA) Assay for ABC Transporter (ABCB1) using HepaRG (AID 2283460); conditions: mRNA level, 48 h; actives raise or lower the signal
How it was run: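 HepaRG cells exposed in duplicate for 48 h in serum-free induction medium to eight half-log concentrations up to 100 uM in 0.5% DMSO. ABCB1 mRNA quantified by qRT-PCR, normalised to ACTB, GAPDH and POLR2A; fitted bidirectionally versus DMSO.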

[14] = read-out: growth arrest and DNA damage 45 (GADD45B), GADD45B (gene 4616); assay: LTEA_HepaRG_GADD45B: Life Technologies and Expression Analysis (LTEA) Assay for growth arrest and DNA damage 45 (GADD45B) using HepaRG (AID 2283461); conditions: mRNA level, 48 h; actives raise or lower the signal
How it was run: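 HepaRG, ~100,000 cells/well, 48 h plating; serum-free induction medium; cpd 100 uM top, half-log x8, 0.5% DMSO, duplicate, 48 h; lysis in RLT, RNA isolation, qRT-PCR; norm ACTB/GAPDH/POLR2A; bidirectional fit vs DMSO.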

[15] = read-out: ABC Transporter (ABCC3), ABCC3 (gene 8714); assay: LTEA_HepaRG_ABCC3: Life Technologies and Expression Analysis (LTEA) Assay for ABC Transporter (ABCC3) using HepaRG (AID 2283462); conditions: mRNA level, 48 h; actives raise or lower the signal
How it was run: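 Human HepaRG, 48 h dosing, 8-pt half-log series from 100 uM, 0.5% DMSO vehicle, duplicates. ABCC3 mRNA by TaqMan qRT-PCR, housekeeping-normalized; bidirectional curve fit vs DMSO.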

[16] = read-out: ABC Transporter (ABCB11), ABCB11 (gene 8647); assay: LTEA_HepaRG_ABCB11: Life Technologies and Expression Analysis (LTEA) Assay for ABC Transporter (ABCB11) using HepaRG (AID 2283463); conditions: mRNA level, 48 h; actives raise or lower the signal
How it was run: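 Differentiated human HepaRG cells in serum-free induction medium, dosed in duplicate for 48 h. Eight-point half-log series from 100 uM in 0.5% DMSO; ABCB11 mRNA by qRT-PCR, normalized to ACTB, GAPDH, POLR2A, fitted bidirectionally versus DMSO.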

[17] = read-out: ABC Transporter (ABCC2), ABCC2 (gene 1244); assay: LTEA_HepaRG_ABCC2: Life Technologies and Expression Analysis (LTEA) Assay for ABC Transporter (ABCC2) using HepaRG (AID 2283464); conditions: mRNA level, 48 h; actives raise or lower the signal
How it was run: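 HepaRG, 48 h post-plating; serum-free induction medium; cpd 8-pt, 100 uM top, half-log, 0.5% DMSO, duplicate, 48 h. Readout: ABCC2 mRNA by qRT-PCR, norm. ACTB/GAPDH/POLR2A. Bidirectional fit vs DMSO baseline.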

[18] = CEETOX_H295R_ESTRADIOL: CeeTox H295R High-throughput Steroidogenesis Assay for Estradiol (AID 2283440); conditions: actives raise or lower the signal;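 also: estradiol secreted into medium quantified by LC-MS/MS after dansyl derivatisation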
How it was run: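 Estradiol secreted into the medium was measured by tandem mass spectrometry after liquid-liquid extraction and dansylation. Human H295R cells had been forskolin-primed (10 uM, 48 h) before a 48 h chemical exposure with 0.1% DMSO.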

[19] = CEETOX_H295R_ESTRONE: CeeTox H295R High-throughput Steroidogenesis Assay for Estrone (AID 2283441); conditions: actives raise or lower the signal;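 also: estrone secreted into medium measured by LC-MS/MS after dansyl derivatization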
How it was run: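 H295R cells; 48 h forskolin (10 uM) prestimulation; 48 h compound exposure, 0.1% DMSO final. Medium estrone: MTBE extraction, dansyl derivatization, HPLC-MS/MS. Bidirectional fit vs DMSO.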

[20] = CEETOX_H295R_TESTO: CeeTox H295R High-throughput Steroidogenesis Assay for Testosterone (TESTO) (AID 2283457); conditions: actives raise or lower the signal
How it was run: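 H295R, passage ≤10, 48 h dosing; media extracted with MTBE → HPLC-MS/MS for testosterone; 7-pt standard curve sets LLOQ/ULOQ; bidirectional fit vs DMSO; MTT viability same wells.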

Measured: AC50

Fatty acid synthase (Homo sapiens), sequence (P49327 whole entry, looked up): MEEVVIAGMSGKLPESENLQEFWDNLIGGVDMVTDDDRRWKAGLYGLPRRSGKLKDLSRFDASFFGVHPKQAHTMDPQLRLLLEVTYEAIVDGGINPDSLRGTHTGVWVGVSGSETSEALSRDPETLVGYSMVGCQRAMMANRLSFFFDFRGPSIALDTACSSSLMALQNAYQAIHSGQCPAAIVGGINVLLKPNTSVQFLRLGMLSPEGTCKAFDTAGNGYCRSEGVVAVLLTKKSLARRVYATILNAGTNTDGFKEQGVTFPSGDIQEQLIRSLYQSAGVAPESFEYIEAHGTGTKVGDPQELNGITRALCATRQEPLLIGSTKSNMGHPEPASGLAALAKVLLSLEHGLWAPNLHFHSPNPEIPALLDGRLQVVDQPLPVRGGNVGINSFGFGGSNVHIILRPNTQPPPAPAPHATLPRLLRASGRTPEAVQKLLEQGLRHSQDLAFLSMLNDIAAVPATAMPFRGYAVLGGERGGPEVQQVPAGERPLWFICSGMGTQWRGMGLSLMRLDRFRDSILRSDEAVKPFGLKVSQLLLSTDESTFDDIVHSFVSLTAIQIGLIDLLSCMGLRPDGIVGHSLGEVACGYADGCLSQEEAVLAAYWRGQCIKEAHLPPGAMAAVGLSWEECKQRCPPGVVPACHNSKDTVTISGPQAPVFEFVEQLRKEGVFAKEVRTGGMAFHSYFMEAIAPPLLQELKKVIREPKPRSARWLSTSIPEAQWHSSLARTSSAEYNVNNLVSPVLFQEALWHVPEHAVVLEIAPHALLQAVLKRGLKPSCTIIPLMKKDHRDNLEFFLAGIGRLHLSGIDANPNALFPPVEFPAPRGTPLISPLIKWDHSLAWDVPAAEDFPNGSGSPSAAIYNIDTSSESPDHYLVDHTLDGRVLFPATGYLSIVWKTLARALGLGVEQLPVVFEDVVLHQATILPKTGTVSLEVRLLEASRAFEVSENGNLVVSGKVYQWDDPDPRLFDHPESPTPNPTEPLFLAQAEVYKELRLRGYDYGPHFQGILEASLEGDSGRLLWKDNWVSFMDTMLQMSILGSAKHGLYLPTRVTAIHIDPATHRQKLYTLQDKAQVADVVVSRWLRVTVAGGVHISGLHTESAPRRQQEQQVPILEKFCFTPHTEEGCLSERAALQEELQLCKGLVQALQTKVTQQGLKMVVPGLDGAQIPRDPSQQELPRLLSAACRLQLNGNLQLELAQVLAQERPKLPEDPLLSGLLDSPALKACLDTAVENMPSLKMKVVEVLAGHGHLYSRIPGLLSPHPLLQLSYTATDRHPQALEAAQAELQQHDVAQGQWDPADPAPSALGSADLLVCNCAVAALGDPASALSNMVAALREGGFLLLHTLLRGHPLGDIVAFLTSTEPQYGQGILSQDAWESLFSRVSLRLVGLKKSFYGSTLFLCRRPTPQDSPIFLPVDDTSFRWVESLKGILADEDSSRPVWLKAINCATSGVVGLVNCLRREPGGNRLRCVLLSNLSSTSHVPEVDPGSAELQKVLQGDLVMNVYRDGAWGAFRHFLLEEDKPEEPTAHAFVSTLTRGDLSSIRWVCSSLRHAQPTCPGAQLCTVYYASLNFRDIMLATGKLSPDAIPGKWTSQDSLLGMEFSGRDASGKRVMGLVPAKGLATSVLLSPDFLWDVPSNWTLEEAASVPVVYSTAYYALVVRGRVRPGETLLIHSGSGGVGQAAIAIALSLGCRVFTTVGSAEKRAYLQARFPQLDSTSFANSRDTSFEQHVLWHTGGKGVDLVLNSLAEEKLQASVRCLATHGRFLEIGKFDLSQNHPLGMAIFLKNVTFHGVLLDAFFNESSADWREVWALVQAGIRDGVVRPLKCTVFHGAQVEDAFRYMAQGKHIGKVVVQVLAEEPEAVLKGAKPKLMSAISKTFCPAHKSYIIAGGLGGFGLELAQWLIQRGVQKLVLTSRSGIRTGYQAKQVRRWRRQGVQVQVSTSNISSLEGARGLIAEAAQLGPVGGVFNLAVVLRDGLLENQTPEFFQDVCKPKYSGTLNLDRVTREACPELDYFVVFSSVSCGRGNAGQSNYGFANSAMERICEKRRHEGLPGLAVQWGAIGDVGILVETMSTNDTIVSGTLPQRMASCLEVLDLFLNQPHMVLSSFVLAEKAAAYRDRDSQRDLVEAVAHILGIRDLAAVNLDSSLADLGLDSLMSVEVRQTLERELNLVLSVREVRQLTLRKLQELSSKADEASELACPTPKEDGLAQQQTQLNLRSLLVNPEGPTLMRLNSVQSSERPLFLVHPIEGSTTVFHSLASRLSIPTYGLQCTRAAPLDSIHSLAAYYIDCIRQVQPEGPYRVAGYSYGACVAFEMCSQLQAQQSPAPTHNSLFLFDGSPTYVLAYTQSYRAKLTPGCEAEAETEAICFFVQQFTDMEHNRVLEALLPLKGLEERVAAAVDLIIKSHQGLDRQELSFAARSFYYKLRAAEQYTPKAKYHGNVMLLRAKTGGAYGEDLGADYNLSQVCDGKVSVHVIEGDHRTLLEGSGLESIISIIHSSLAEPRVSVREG

CC1(C)C(=O)N(Cl)C(=O)N1Cl
active: [8] 50 µM
not listed: [18] | [19] | [20]
inactive: all other assays above

CCCCC(CC)C(=O)OCCOCCOCCOC(=O)C(CC)CCCC (stereo not given)
not listed: [3]
inactive: all other assays above

C=CCc1cc(S(=O)(=O)c2ccc(O)c(CC=C)c2)ccc1O
active: [2] 81.4 µM | [5] 88.2 µM | [6] 71.6 µM | [7] 76.9 µM | [10] 79.6 µM | [12] 84.9 µM | [13] 89.1 µM | [16] 81.6 µM | [17] 50 µM
not listed: [3]
inactive: all other assays above

Source: PubChem BioAssay (EPA / NIEHS)
